This passage reports AC50 and outcome results from PubChem BioAssay (EPA / NIEHS).

What is called AC50 is the midpoint of the concentration-response curve, whichever way the signal moves.

The structures appear in SMILES notation. Records with an inconclusive call do not appear. Activity calls are given as the source filed them. How the source made its calls: active means hit-call score of the fitted dose curve at least 0.9, where 1 is the maximum; inconclusive means response in the unintended direction; inactive means score below 0.9.

Read-out in the experiment: ABC Transporter (ABCB1), ABCB1 (gene 5243)
Kind of experiment: CLD_ABCB1_48hr: CellzDirect (CLD) Gene Expression Assay for ABC Transporter (ABCB1) at 48 hours (AID 2283695).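 On AC50: potency for induction meaning increase of mRNA over DMSO vehicle.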 The procedure:
CLD_48hr is a cell-based, multiplexed-readout assay that uses hepatocyte, a human liver primary cell, with measurements taken at 48 hours after chemical dosing in a 96-well plate.CLD_ABCB1_48hr is one of 16 assay component(s) measured or calculated from the CLD_48hr assay. It is designed to make measurements of mRNA induction, a form of inducible reporter, as detected with chemiluminescence signals by Quantitative Nuclease Protection Assay (qNPA) technology.Data from the assay component CLD_ABCB1_48hr was analyzed at the endpoint, CLD_ABCB1_48hr, in the positive analysis fitting direction relative to DMSO as the negative control and baseline of activity. Using a type of inducible reporter, gain-of-signal activity can be used to understand changes in the reporter gene as they relate to the gene ABCB1. Furthermore, this assay endpoint can be referred to as a primary readout. To generalize the intended target to other relatable targets, this assay endpoint is annotated to the transporter intended target family, where subfamily is ABC transporter.
Human hepatocyte cultures were treated daily for two consecutive days with fresh dosing solutions containing appropriate concentrations of the 320 ToxCast chemicals (chemical identities were blinded to CellzDirect and other ToxCast collaborators), vehicle control (0.2% DMSO), and positive control inducers as summarized in Table 1. Due to the large number of treatment groups and chemicals examined, the ToxCast chemicals were divided into two groups (spanning two independent cultures of hepatocytes from separate donor preparations (Hu778: ToxCast plates 1 and 2; Hu776: ToxCast plates 3 and 4). Each preparation of human hepatocyte cultures was treated with respective vehicle control, medium only control, set of six positive controls/reference chemicals for the five hepatic receptor pathways, and a subset of eight of the ToxCast chemicals (indoxacarb, pyrithiobac-sodium, norflurazon, cyhalofop-butyl, methomyl, thiram, acetochlor, and propiconazole). These replicate data, coupled with internal replicates designed within the blinded ToxCast chemical library, provided additional data to evaluate interindividual differences between hepatocyte preparations and their potential impact on chemical profiles.Cell morphology and integrity were evaluated using phase-contrast microscopy as an indicator of hepatocyte cell health (Tyson & Green, 1987). Cultures for each treatment group (i.e., media, vehicle [0.2% DMSO], positive control inducers [multiple concentrations], and the ToxCast chemicals [multiple concentrations]) were observed and cell morphology was assessed relative to vehicle control cultures at each harvest time point (0, 6, 24, or 48 h). […] Images were evaluated at the conclusion of the study to assess changes in cell integrity and account for the effects of chemical exposure on uncharacteristic changes in concentration-dependent gene expression profiles. The results from these determinations of apparent cytotoxicity were annotated (yes/no) alongside the corresponding qNPA data for reference.At the conclusion of each treatment period, hepatocyte cultures (96-well) were washed with 1 volume of HBSS, lysed by addition of 25 ul ArrayPlate lysis buffer (HTG, Tucson, AZ), and 70 ul/well of Denaturation Oil, denatured by incubation at 95C for 10 min, and frozen at approximately -70C until analysis by nuclease protection assay (qNPA) (Roberts et al., 2007). For qNPA analysis, cell lysates were thawed at 50C for approximately 30 min, qNPA probes were added, and samples were incubated at 95C for 10 min to begin the detection process by denaturing the target RNA, dissociating the duplexes and secondary structure hybridization. At the conclusion of the hybridization period, S1 nuclease reagent was added to each sample to digest all nonprotected nucleotides at 50C for 60-90 min. […]
Consider `O=S1OCC2C(CO1)C1(Cl)C(Cl)=C(Cl)C2(Cl)C1(Cl)Cl` (stereo not drawn), for which the AC50 was 29.4 µM (active).

Take `CCOC1Oc2ccc(OS(C)(=O)=O)cc2C1(C)C` (stereo not drawn): the molecule was called inactive.

For `CCS(=O)(=O)c1cccnc1S(=O)(=O)NC(=O)Nc1nc(OC)cc(OC)n1`, the result was inactive.

As for `CNC(=O)CSP(=S)(OC)OC`, the call was inactive.

On to `CC(C)(C)C(O)C(Oc1ccc(Cl)cc1)n1cncn1` (stereo not drawn), for which the molecule was called inactive.

Take `CCN(CC)C(=O)SCc1ccc(Cl)cc1`: the outcome was inactive.

For `O=C(O)C(F)(F)C(F)(F)C(F)(F)C(F)(F)C(F)(F)C(F)(F)C(F)(F)F`, the molecule was called inactive.

As for `CCCN(CCOc1c(Cl)cc(Cl)cc1Cl)C(=O)n1ccnc1`, the AC50 is 20 µM (active).

In the case of `CCC(C)Nc1c([N+](=O)[O-])cc(C(C)(C)C)cc1[N+](=O)[O-]` (stereo not drawn), the molecule was called inactive.

On to `N#CN`, for which the result was inactive.

On to `COP(=O)(OC)OC=C(Cl)Cl`, for which the molecule was classed as inactive.

`O=C(O)CCCOc1ccc(Cl)cc1Cl`: the call was inactive.

With `Cc1[nH]c(=O)n(C(C)(C)C)c(=O)c1Cl`, the call was inactive.

On to `C[C@H]1[C@H](c2ccc(Cl)cc2)SC(=O)N1C(=O)NC1CCCCC1`, for which the AC50 is 35.5 µM (active).

`CCc1ccc(C(=O)NN(C(=O)c2cc(C)cc(C)c2)C(C)(C)C)cc1`: the outcome was inactive.

For `COC(=O)c1ccccc1S(=O)(=O)NC(=O)Nc1nc(C)nc(OC)n1`, the call was inactive.

Regarding `CCCN(CCC)c1c([N+](=O)[O-])cc(C(F)(F)F)cc1[N+](=O)[O-]`, the molecule was called inactive.

As for `CNC(=O)Oc1cccc(N=CN(C)C)c1`, the molecule was classed as inactive.

Consider `O=C(O)COc1ccc(Cl)cc1Cl`, for which the call was inactive.

As to `CNC(=O)/C=C(\C)OP(=O)(OC)OC`, the molecule was classed as inactive.

Take `O=S(=O)(O)C(F)(F)C(F)(F)C(F)(F)C(F)(F)C(F)(F)C(F)(F)C(F)(F)C(F)(F)F`: the result was inactive.

Regarding `CCOCN(C(=O)CCl)c1c(C)cccc1CC`, the outcome was inactive.

`COP(=S)(OC)Oc1ccc([N+](=O)[O-])cc1`: the outcome was inactive.

For the molecule `C#CCN1C(=O)COc2cc(F)c(N3C(=O)C4=C(CCCC4)C3=O)cc21`, the molecule was called inactive.

As for `O=C1c2ccccc2C(=O)N1SC(Cl)(Cl)Cl`, the call was inactive.

Regarding `CCC(C)(C)C(=O)OC1=C(c2ccc(Cl)cc2Cl)C(=O)OC12CCCCC2`, the molecule was called inactive.

For the molecule `Cc1cc(C)nc(NC(=O)NS(=O)(=O)c2ccccc2C(=O)OC2COC2)n1`, the molecule was called inactive.

Take `CC1(c2ccc(Oc3ccccc3)cc2)OC(=O)N(Nc2ccccc2)C1=O` (stereo not drawn): the molecule was classed as inactive.

On to `CC(C)(C)C(O)/C(=C\c1ccc(Cl)cc1Cl)n1cncn1` (stereo not drawn), for which the AC50 was 31.3 µM (active).

As to `CCOc1nc(NC)nc(NC(=O)NS(=O)(=O)c2ccccc2C(=O)OC)n1`, the result was inactive.

Consider `ClC1C(Cl)C(Cl)C(Cl)C(Cl)C1Cl` (stereo not drawn), for which the result was inactive.

Consider `CCC(C)(NC(=O)c1cc(Cl)c(C)c(Cl)c1)C(=O)CCl` (stereo not drawn), for which the molecule was called inactive.

For `Oc1cc(Cl)ccc1Oc1ccc(Cl)cc1Cl`, the call was inactive.

Regarding `COc1cc(OC)nc(NC(=O)NS(=O)(=O)c2cc(NC=O)ccc2C(=O)N(C)C)n1`, the molecule was classed as inactive.

Take `O=[N+]([O-])/N=C1\NCCN1Cc1ccc(Cl)nc1`: the result was inactive.

For `CC[C@H](C)[C@H]1O[C@]2(C=C[C@@H]1C)C[C@@H]1C[C@@H](C/C=C(\C)[C@@H](O[C@H]3C[C@H](OC)[C@@H](O[C@H]4C[C@H](OC)[C@@H](O)[C@H](C)O4)[C@H](C)O3)[C@@H](C)/C=C/C=C3\CO[C@@H]4[C@H](O)C(C)=C[C@@H](C(=O)O1)[C@]34O)O2` (tested in a mixture with another compound), the AC50 was 1.01 µM (active).

As for `CC(C)N(C(=O)COc1nnc(C(F)(F)F)s1)c1ccc(F)cc1`, the molecule was classed as inactive.

As to `CNC(=O)Oc1ccccc1OC(C)C`, the molecule was called inactive.
